A short description of experiment [1]: Cytotoxicity counterscreen for NFkB agonists and antagonists (AID 624476).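 Note: cells exposed to compound for 48 hours.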 Note: potency is the fitted concentration of half-maximal effect. On the technique in general: Counterscreens check selectivity or assay interference.
A short description of experiment [2]: Cell Proliferation Assay against the TMD8 Cell Line (AID 651645).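 Note: cells exposed to compound for 48 h before reading.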 To be noted: TMD8 DLBCL cell line proliferation/viability; at 46.1 µM (top of the series). The procedure, abridged: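 Viability by CellTiter-Glo after 48 h compound exposure of 500 log-phase TMD8 cells per well (RPMI, 5% FBS). Percent activity scaled between DMSO (100%) and 9.2 uM final bortezomib (0%).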

The nature of experiment [3]: Cell Proliferation Assay against the HBL1 Cell Line (AID 651646).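 Note: cells exposed to compound for 48 h before reading.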 To be noted: HBL1 DLBCL cells; at 46.1 µM (top of the series). The gist of the method: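 HBL1, 500 cells/well, RPMI no phenol red + 5% FBS; cpd pinned, 48 h 37C/5% CO2; CellTiter-Glo, 15 min RT, luminescence. % activity: DMSO = 100%, bortezomib 9.2 uM final = 0%.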
A short description of experiment [4]: Cell Proliferation Assay against the TMD8 Cell Line (Caspase readout at 16 hrs) (AID 651712). Note: potency is the fitted concentration of half-maximal effect. The gist of the method: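 Caspase-Glo luminescence after 16 h compound exposure of TMD8 cells, 37 °C, 5% CO2. Medium: RPMI without phenol red, 5% FBS. Normalisation: DMSO = 0%, bortezomib 9.2 uM final = 100%.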
Experiment [5] in a line: Cell Proliferation Assay against the TMD8 Cell Line (Caspase readout at 8 hrs) (AID 651713). Note: potency is the fitted concentration of half-maximal effect. The procedure, abridged: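 Luminescent caspase 3/7 assay; TMD8 cells, 8 h treatment at 37C, 5% CO2. Normalisation: DMSO 0%, 9.2 uM bortezomib 100%.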
Experiment [6] is described as follows: qHTS assay for small molecule agonists of the antioxidant response element (ARE) signaling pathway (AID 651741; active = well fitted activation curve with a large enough effect in the signal ratio; the % refers to the signal ratio; note: potency is the fitted concentration of half-maximal effect; for activation: % of control where 0% means no effect). The procedure, abridged:
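HepG2 ARE-bla reporter cells, 2,000/well; 5 h settle at 37 C/5% CO2; compound pin transfer (23 nL, DMSO); 16 h at 37 C; LiveBLAzer B/G FRET substrate, 2 h RT; fluorescence intensity read.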
Background: qHTS replaces the single test concentration by a dilution series.

Experiment [7] can be described thus: qHTS assay for small molecule activators of the p53 signaling pathway (AID 651743; active = well fitted activation curve with a large enough effect in the signal ratio, not every such curve was filed as active; the % refers to the signal ratio; note: potency is the fitted concentration of half-maximal effect; for activation: % of control where 0% means no effect). To be noted: HCT-116 p53RE-bla, beta-lactamase FRET ratio, 16 h; activation: stronger effect = higher value. The gist of the method: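 Reporter: beta-lactamase driven by p53 response elements, stably integrated in HCT-116 cells. Cells seeded at 4,000/well, 5 h preincubation, compound (DMSO) 16 h at 37 C; B/G FRET substrate 2 h RT; fluorescence intensity read.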

Experiment [8] can be described thus: qHTS assay for small molecule disruptors of the mitochondrial membrane potential - 1 hr assay (AID 651754; calls by dose curve; note: nearly all actives have a fitted effect of over 35% in size; note: potency is the fitted concentration of half-maximal effect). The procedure, abridged:
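In this qHTS format, a 1 hr compound treatment of HepG2 cells precedes Mito-MPS staining, and membrane potential is judged from aggregate (red) against monomer (green) fluorescence intensity.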

Experiment [9] is described as follows: qHTS assay for small molecule disruptors of the mitochondrial membrane potential - 5 hr assay (AID 651755; calls by dose curve; note: nearly all actives have a fitted effect of over 40% in size; note: potency is the fitted concentration of half-maximal effect). The procedure, abridged: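 Read-out: ratiometric Mito-MPS fluorescence, green monomer (ex 490/em 535) vs red mitochondrial aggregate (ex 540/em 590). HepG2 cells treated 5 hr at 37C before 30 min dye loading.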
Experiment [10] concerns the target Tumor necrosis factor (Homo sapiens) (UniProt P01375). The experiment is described as follows: qHTS assay to identify small molecules that stimulate Tumor Necrosis Factor-alpha (TNF-alpha) secretion (AID 651757; active = well fitted curve in the direction sought with a large enough effect in the signal ratio; the % refers to the signal ratio; note: 0% is about no effect). The gist of the method: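 Using 3000 THP-1 cells per well, compounds and controls were applied for 17 hrs at 37 C. Detection followed with two labeled anti-TNF-alpha antibodies (cryptate donor, XL665 acceptor) for 3 hr at room temperature, measured by TR-FRET.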

Experiment [11] in a line: qHTS assay for environmental chemicals that activate the Aryl hydrocarbon Receptor (AhR) signaling pathway (AID 651777). For activation: % of control where 0% means no effect. Note: nearly all actives have a fitted effect of over 15% in size. Note: potency is the fitted concentration of half-maximal effect. As to conditions: 1A2-DRE human hepatoma cells, luciferase, 24 h; activation: stronger effect = higher value. The procedure, abridged: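 Induction of CYP1A2 transcription through AhR is detected by luciferase in 1A2-DRE hepatoma cells. Compounds or DMSO act for 24 hr at 37 C before a 30 min One-Glo step at room temperature.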

Experiment [12] has as its target Peroxisome proliferator-activated receptor alpha (Homo sapiens) (UniProt Q07869). The experiment is described as follows: qHTS assay for small molecule agonists of the peroxisome proliferator-activated receptor alpha (PPARalpha) signaling pathway (AID 651778). Note: % of control where 0% means no effect. As to conditions: PathHunter PPARalpha complementation, chemiluminescence, 6 h; max response: stronger effect = higher value. The gist of the method:
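Enzyme-fragment complementation assay in which ligand-bound PPARalpha translocates and forms an active enzyme that generates chemiluminescence. Cells were plated overnight, exposed to compound for 6 hr at 37 C, and then given detection reagent for 60 min at room temperature.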

Experiment [13] concerns the target Nuclear receptor ROR-gamma (Homo sapiens) (UniProt P51449). The experiment is described as follows: qHTS assay for small molecule antagonists of the retinoid-related orphan receptor gamma (ROR-gamma) signaling pathway (AID 651802).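 Note: luciferase reporter luminescence driven by ROR response element; % is set by controls: 0 for no effect and ±100 for the full control effect; nearly all actives have a fitted effect of over 60% in size.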 The gist of the method: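 Doxycycline-induced reporter activity in engineered CHO cells (TET-inducible ROR, RORE-LUC) was measured by luminescence after 16hr compound exposure at 37C.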

Experiment [14] can be described thus: qHTS assay for small molecule activators of the nuclear factor-kappa B (NF-kB) signaling pathway (AID 651749; active = well fitted activation curve with a large enough effect in the signal ratio; the % refers to the signal ratio; note: % of control where 0% means no effect). To be noted: NF-kB-bla ME-180 cells, beta-lactamase FRET ratio, 16 h; stronger effect = higher value. The gist of the method: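 NF-kB-bla ME-180 cells, 2,000/well; 23 nL compound or DMSO pinned; 16 hr, 37C/5% CO2; beta-lactamase FRET read-out.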
The nature of experiment [15]: qHTS Assay for Identification of Small Molecule Antagonists for NFkB Signaling Pathway. (AID 624479; calls by dose curve;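 note: pathway stimulated with TNF alpha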; note: potency is the fitted concentration of half-maximal effect).
The nature of experiment [16]: qHTS assay to identify small molecules that stimulate interleukin-8 (IL-8) secretion (AID 651758; active = well fitted activation curve with a large enough effect in the signal ratio; the % refers to the signal ratio; note: 0% is about no effect). The gist of the method: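 Compounds are added to THP-1 cells (2000 per well) and left 16 hrs at 37 C. A labeled anti-IL-8 antibody pair is then added, and IL-8 secretion is measured by time-resolved FRET after 1-3 hrs at room temperature.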

Structures are written as SMILES. “And” between values parts separate entries of the source, which are not always exact repeats. Equal entries are not always repeated. Results filed as inconclusive are left out. The source made the active and inactive calls. Unless noted, calls come from the whole dose curve; as a rule, active = well fitted curve in the direction sought with a large enough effect; inconclusive = small, poorly fitted or top-dose-only effect, or another doubt; inactive = no such curve, though single readings can be large; an effect the other way counts as inactive or inconclusive.

Peroxisome proliferator-activated receptor alpha (Homo sapiens), sequence (Q07869 whole entry, looked up, the tested form may be a part): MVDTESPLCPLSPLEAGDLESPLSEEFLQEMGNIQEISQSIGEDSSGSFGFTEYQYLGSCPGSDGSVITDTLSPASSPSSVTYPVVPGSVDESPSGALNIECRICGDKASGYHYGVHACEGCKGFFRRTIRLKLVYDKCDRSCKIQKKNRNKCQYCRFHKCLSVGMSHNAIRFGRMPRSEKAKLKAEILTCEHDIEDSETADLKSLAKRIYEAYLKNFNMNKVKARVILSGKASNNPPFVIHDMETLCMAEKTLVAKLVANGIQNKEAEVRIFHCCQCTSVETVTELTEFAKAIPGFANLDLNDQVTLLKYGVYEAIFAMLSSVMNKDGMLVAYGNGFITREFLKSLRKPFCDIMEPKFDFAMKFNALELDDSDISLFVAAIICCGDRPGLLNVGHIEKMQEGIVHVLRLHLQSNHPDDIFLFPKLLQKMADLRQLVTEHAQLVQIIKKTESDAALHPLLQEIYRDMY
Tumor necrosis factor (Homo sapiens), sequence (P01375 whole entry, looked up): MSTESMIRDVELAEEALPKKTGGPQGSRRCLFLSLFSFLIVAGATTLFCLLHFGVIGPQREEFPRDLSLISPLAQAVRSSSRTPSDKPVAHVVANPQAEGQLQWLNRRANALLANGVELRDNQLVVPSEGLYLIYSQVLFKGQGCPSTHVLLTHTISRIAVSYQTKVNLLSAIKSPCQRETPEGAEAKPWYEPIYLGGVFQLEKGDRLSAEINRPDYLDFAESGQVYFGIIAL
Nuclear receptor ROR-gamma (Homo sapiens), sequence (P51449 whole entry, looked up): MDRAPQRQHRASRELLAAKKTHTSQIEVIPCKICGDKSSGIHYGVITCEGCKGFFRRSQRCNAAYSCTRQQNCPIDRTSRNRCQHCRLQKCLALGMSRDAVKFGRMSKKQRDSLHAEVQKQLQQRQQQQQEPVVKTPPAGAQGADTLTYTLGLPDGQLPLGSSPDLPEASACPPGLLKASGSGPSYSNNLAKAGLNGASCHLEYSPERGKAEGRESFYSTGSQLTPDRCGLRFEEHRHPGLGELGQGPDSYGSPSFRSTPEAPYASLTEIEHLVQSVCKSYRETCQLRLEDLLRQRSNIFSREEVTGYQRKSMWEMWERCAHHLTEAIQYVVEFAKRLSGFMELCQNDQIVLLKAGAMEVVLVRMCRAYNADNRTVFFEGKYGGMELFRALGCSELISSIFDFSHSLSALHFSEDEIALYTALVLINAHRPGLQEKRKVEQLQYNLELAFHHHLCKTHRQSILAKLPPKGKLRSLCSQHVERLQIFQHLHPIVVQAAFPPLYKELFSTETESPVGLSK

`CCCCC/C=C\C/C=C\C/C=C\C/C=C\CCCC(=O)NC1CC1`: the Potency result in experiment [1], in [4] and in experiment [5] was “inactive” throughout. Moreover, the viability (% of control) in experiment [2] came out at 86.9%. In experiment [3], the viability, percent of control stood at 109%.
On to `OCCOc1ccccc1`, for which the Potency entry in [6], in experiment [8], in [9] and in [13] was “inactive” each time. Further, the activation in [7] was -4.8% (inactive) and -3.64% (inactive); in experiment [11] it was -1.68% (inactive) and 1.95% (inactive) and 8.55% (inactive). In [10], the call was inactive. In addition, the max response in [12] is -6.3% (inactive) and -2.04% (inactive) and 0.179% (inactive).
For `Oc1ccc(Cl)cc1Cc1ccccc1`, the Potency was 54.5 µM (active) and 42.2 µM (active) in [6]; 18.8 µM (active) in experiment [8]; 21.1 µM (active) in [9]. The activation in experiment [7] was -3.88% (inactive) and -4.49% (inactive); in experiment [14], -0.62% (inactive) and 0.873% (inactive); in [11], 0.74% (inactive) and 2.47% (inactive). For the same molecule, the molecule was classed as inactive in experiment [10]. In addition, the max response in experiment [12] was 14% (inactive) and 4.54% (inactive).
Turning to `O=C(O)C(=O)c1cn(Cc2ccccc2)c2ccc(-c3ccc(OC(F)(F)F)cc3)cc12`, the figures for the Potency in experiment [1] and in [15] were 18.7 µM (active) and 16.8 µM (active), respectively. Also, the viability (% of control) in experiment [2] stood at 75.1%. Moreover, the viability, percent of control in experiment [3] is 68.4%. Besides, the Potency result in [5] is “inactive”.
Regarding `C[C@]12C/C(=C/O)C(=O)C[C@@H]1CC[C@@H]1[C@@H]2CC[C@@]2(C)[C@H]1CC[C@]2(C)O`, the Potency in experiment [6] is 6.86 µM (active) and 7.5 µM (active). In addition, the activation is 23.1% (inactive) in [7]; 1.36% (inactive) and 0.159% (inactive) in [11]. Besides, the Potency entry in experiment [8], in experiment [9] and in [16] was “inactive” in each case. For the same molecule, the molecule was classed as inactive in experiment [10]. In addition, the max response in experiment [12] was -0.191% (inactive) and -0.334% (inactive).
On to `Oc1cc(Cl)ccc1Oc1ccc(Cl)cc1Cl`, for which the Potency in experiment [6] is 54.5 µM (active). In addition, the activation in [14] is 2.77% (inactive). The max response in [12] was 13.1% (inactive).
For the molecule `C[C@H]1O[C@@H](O[C@H]2[C@@H](O)C[C@H](O[C@H]3[C@@H](O)C[C@H](O[C@H]4CC[C@@]5(C)[C@H](CC[C@@H]6[C@@H]5CC[C@]5(C)[C@@H](C7=CC(=O)OC7)CC[C@]65O)C4)O[C@@H]3C)O[C@@H]2C)C[C@H](O)[C@@H]1O`, the results for the activation in [7] and in experiment [14] were -10.8% (inactive) and -1.01% (inactive), respectively. Also, the max response in [12] is -0.744% (inactive).
Take `CC(C)n1c(C=C[C@H](O)C[C@H](O)CC(=O)O)c(-c2ccc(F)cc2)c2ccccc21`: in [2], the viability (% of control) came to 83.4%. In addition, the viability, percent of control in experiment [3] was found to be 74.8%.
As to `C[C@@H]1[C@@H](C(=O)C[C@H]2O[C@@H]3O[C@]4(C)CC[C@@H]5[C@H](C)CC[C@@H]([C@H]2C)[C@@]35OO4)O[C@@H]2O[C@]3(C)CC[C@H]4[C@H](C)CC[C@@H]1[C@@]24OO3`, the Potency entry in experiment [1], in [15] and in experiment [5] was “inactive” throughout. For the same molecule, the viability (% of control) in [2] stood at 6.12%. Also, the viability, percent of control in experiment [3] was 21.3%.
As for `COc1cc(Nc2c(C#N)cnc3cc(OCCCN4CCN(C)CC4)c(OC)cc23)c(Cl)cc1Cl`, the Potency in [5] was 20.9 µM (active).
With `COc1cc([C@@H]2c3cc4c(cc3[C@H](O)[C@H]3COC(=O)[C@H]23)OCO4)cc(OC)c1OC`, the Potency result in experiment [1] was “inactive”. For the same molecule, the Potency in experiment [4] is 0.0037 µM (active).
On to `O=c1[nH]cc(F)c(=O)[nH]1`, for which the Potency in [7] was 3.98 µM (active).
As for `CC1=C2C[C@@H]3[C@@H](CC=C4C[C@@H](O)CC[C@@]43C)[C@@H]2CC[C@]12O[C@H]1C[C@H](C)CN[C@H]1[C@H]2C`, the Potency result in experiment [1] was “inactive”. Besides, the viability (% of control) in experiment [2] was 62.9%. For the same molecule, in experiment [3], the viability, percent of control was determined as 69.1%.
Regarding `NC(=Nc1ccccc1)Nc1ccccc1`, the Potency in experiment [6] was 19.3 µM (active) and 18.8 µM (active); in [11], 11.2 µM (active).
Regarding `CC(COc1ccccc1)N(CCCl)Cc1ccccc1` (configuration not stated), the Potency in [6] was 48.6 µM (active) and 42.2 µM (active).

Source of the values: PubChem BioAssay (NCATS).
